Experimental findings from publication PMC5540273 (PLoS ONE, 2017) are described below.

Among the test systems are FLT1; FLT3-autoinhibited; FLT3; FLT4; FRK; FYN; GAK; GRK1.
Holding throughout (details): concentration: 1 μM, replicates: in singlicate; n = 1
The test system of another assay is T1, GCN2(Kin.Dom.2,S808G).
T1 construct: gene EIF2AK4

The subject of the next assay is T2, GRK2.
T2 construct: gene ADRBK1
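Further: KINOMEscan kinase panel screen.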

For the compound `COc1ccc(CSc2nnc(-c3ccc4nccn4c3)o2)cc1C(F)(F)F`, the “%Inh” value was 35% in the assay on FLT1; 25% in the assay on FLT3-autoinhibited; 15% in the assay with FLT3; 9% with FLT4; 0% with FRK; 0% with FYN. Also, the “%Inh” value in the assay on GAK was 6%; in the assay with GCN2(Kin.Dom.2,S808G), 0%; in the assay with GRK1, 5%; in the assay with GRK2, 0%.
With `Cc1ccc(NC(=O)Nc2ccccc2F)cc1-c1ccc(C(=O)Nc2ccncc2)cc1` [GSK1398477], the “%Inh” value with FLT1 was 45%; in the assay with FLT3-autoinhibited, 0%; in the assay on FLT3, 13%; with FLT4, 34%; in the assay on FRK it was 72%; in the assay with FYN, 40%. Further, the “%Inh” value was determined as 24% in the assay with GAK, 28% with GCN2(Kin.Dom.2,S808G), 0% with GRK1 and 0% with GRK2.
Take `O=C(Nc1n[nH]c2cc(-c3ccsc3)ccc12)C1CC1` [SB-732932]: the “%Inh” value in the assay with FLT1 came out at 14%; with FLT3-autoinhibited, 29%; with FLT3 it was 75%; in the assay on FLT4, 0%; in the assay with FRK it was 0%; with FYN, 4%. In addition, the “%Inh” value in the assay on GAK is listed as 28%; with GCN2(Kin.Dom.2,S808G), 0%; in the assay on GRK1, 0%; with GRK2, 0%.
Take `CCCCc1nn2ncccc2c1-c1ccnc(NC2CC2)n1` [GW684374]: the “%Inh” value turned out to be 61% in the assay with FLT1; 0% in the assay on FLT3-autoinhibited; 29% in the assay with FLT3; 0% with FLT4; 0% in the assay on FRK; 23% in the assay with FYN. Further, the “%Inh” value in the assay with GAK amounted to 72%; in the assay with GCN2(Kin.Dom.2,S808G), 0%; in the assay on GRK1, 0%; in the assay with GRK2, 0%.
As to `COc1ccc(CSc2nnc(-c3ccc4ncsc4c3)o2)cc1C(F)(F)F`, the “%Inh” value in the assay on FLT1 is 0%; in the assay with FLT3-autoinhibited, 0%; in the assay with FLT3, 0%; in the assay with FLT4 it was 10%; in the assay with FRK, 0%; in the assay with FYN it was 0%. In addition, the “%Inh” value in the assay with GAK, in the assay with GCN2(Kin.Dom.2,S808G), with GRK1 and in the assay with GRK2 was 0% throughout.
